Measurements: ChEMBL document CHEMBL3988442, “University of Dundee, Small-Polar-MMV Screening Library” (2021)
For part of these data: Potency and affinity values are given separately.

How the values were obtained:
Set-up in all cases: scale not given: direction of the effect not stated beside the values
[1] = target: Protein translocase subunit SecA (Escherichia coli (strain K12)) (UniProt P10408); assay: Assay to Identify E. coli SecA ATPase Inhibitors; format: functional; details: 30 µM
[2] = target: T1, Ubiquitin-activating enzyme e1, putative (Leishmania donovani (strain BPK282A1)) (UniProt E9BSI1); assay: Leishmania donovani Ubiquitin Activating Enzyme (LdE1); format: functional; details: 30 µM
T1 sequence (whole entry): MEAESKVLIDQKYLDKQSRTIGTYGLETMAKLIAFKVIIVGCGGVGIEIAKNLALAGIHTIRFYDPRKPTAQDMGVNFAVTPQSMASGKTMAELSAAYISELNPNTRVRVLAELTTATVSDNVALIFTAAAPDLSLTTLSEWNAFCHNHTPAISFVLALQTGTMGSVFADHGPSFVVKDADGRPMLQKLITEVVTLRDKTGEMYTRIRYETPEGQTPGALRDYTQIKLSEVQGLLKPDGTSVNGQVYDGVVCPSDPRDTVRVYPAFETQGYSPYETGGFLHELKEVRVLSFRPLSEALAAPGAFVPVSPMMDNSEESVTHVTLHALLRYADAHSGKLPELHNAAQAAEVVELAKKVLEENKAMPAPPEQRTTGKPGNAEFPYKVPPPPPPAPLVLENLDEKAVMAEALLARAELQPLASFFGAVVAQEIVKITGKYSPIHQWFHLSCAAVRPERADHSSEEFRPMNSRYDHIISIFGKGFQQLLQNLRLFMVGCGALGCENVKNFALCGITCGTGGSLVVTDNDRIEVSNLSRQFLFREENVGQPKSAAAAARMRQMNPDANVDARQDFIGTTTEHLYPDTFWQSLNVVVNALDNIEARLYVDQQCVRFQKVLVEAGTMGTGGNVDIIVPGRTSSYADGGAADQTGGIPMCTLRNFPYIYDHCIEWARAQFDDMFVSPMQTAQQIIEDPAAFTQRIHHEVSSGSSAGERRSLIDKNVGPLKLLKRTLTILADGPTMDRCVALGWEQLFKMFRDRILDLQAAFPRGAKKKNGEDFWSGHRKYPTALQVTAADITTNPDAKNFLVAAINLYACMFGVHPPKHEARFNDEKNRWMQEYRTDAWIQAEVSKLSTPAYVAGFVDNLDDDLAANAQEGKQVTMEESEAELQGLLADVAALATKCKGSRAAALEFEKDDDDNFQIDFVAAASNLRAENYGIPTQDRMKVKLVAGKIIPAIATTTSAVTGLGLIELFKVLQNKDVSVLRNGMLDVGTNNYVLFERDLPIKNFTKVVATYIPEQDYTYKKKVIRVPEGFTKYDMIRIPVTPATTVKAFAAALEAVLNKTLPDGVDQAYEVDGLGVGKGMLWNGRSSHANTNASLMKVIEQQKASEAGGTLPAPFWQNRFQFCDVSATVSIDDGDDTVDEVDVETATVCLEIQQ

[3] = target: Sialic acid-binding Ig-like lectin 9 (Homo sapiens) (UniProt Q9Y336); assay: Hs-Siglec9 ALPHAscreen SOP 20170721; details: 10 µM
Sequence of Sialic acid-binding Ig-like lectin 9 (Homo sapiens) (Q9Y336 whole entry): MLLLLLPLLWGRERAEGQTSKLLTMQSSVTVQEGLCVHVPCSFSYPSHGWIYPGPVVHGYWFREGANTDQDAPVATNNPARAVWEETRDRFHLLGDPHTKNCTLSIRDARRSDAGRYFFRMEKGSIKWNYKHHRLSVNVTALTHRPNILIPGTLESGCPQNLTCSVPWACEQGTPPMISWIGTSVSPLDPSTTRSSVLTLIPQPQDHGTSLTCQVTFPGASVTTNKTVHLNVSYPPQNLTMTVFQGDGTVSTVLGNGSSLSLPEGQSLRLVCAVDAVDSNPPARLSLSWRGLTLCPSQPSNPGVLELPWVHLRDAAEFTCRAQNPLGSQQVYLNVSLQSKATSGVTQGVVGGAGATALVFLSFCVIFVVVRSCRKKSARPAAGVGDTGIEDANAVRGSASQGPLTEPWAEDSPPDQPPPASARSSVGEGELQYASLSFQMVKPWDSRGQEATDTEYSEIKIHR

[4] = system: Trypanosoma cruzi; assay: Trypanosoma cruzi phosphomannomutase and mannose-1-phosphate guanylyltransferase assay; format: functional; details: 10 µM
[5] = target: T2, Arginase-2, mitochondrial (Homo sapiens) (UniProt P78540); assay: in vitro enzyme assay to detect the production of urea directly proportional to the activity of Arginase II; format: functional; details: 33.3 µM; note: in the data most compounds retested in dose-response had high values
T2 sequence (whole entry): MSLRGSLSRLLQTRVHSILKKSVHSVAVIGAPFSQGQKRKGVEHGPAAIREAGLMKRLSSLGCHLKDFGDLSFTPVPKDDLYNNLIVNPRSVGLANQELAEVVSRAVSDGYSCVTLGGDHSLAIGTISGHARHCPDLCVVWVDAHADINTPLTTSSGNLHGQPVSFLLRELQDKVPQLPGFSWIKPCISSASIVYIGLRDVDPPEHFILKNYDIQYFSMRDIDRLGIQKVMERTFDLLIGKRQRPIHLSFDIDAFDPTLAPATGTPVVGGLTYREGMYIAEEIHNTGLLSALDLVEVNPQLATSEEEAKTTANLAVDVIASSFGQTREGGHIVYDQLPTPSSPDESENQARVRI

[6] = target: T3, Proteasome subunit beta (Trypanosoma cruzi) (UniProt O96673); assay: Trypanosoma cruzi proteasome chymotrypsin-like activity (TcProtChymo) assay.; note: in the data most compounds retested in dose-response had high values; format: functional; details: 9.37 µM
T3 sequence (whole entry): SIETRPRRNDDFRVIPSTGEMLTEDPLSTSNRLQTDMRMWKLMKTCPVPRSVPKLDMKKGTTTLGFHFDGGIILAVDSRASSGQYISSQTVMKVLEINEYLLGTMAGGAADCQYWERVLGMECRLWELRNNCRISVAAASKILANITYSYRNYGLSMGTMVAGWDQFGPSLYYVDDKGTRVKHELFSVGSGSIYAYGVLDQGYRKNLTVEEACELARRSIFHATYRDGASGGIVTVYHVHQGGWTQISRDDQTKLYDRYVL

[7] = species: Homo sapiens; assay: To identify inhibition of the IFN signalling (Jak-Stat) pathway via expression of an eGFP reporter gene under the control of an IFN-stimulated response element (ISRE) containing MxA promoter.; format: functional; details: 30 µM
[8] = target: T4, Tyrosyl-tRNA synthetase, putative (Trypanosoma cruzi (strain CL Brener)) (UniProt Q4DSP6); assay: Trypanosoma cruzi tyrosyl tRNA synthetase (TcYRS) _High Tyrosine SOP; format: functional; details: 30 µM; note: in the data most compounds retested in dose-response had high values
T4 sequence (whole entry): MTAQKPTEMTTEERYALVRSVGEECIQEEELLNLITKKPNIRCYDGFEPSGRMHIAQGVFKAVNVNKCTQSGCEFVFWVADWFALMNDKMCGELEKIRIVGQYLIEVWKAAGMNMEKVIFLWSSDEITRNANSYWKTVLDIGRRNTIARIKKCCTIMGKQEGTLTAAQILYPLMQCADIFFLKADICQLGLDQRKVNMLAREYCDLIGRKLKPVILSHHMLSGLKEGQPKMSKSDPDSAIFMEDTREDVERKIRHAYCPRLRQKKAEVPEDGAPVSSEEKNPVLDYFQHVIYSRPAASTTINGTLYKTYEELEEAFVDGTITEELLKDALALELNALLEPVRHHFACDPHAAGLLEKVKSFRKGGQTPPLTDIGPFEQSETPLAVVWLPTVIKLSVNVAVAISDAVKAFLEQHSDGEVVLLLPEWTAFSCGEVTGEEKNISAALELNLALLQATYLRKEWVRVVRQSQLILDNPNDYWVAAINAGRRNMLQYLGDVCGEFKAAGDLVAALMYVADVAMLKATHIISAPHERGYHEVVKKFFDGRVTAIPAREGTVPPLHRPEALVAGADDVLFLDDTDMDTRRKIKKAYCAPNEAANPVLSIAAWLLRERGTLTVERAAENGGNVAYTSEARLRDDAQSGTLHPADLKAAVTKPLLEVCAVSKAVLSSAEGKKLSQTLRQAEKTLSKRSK

[9] = target: T4, Tyrosyl-tRNA synthetase, putative (Trypanosoma cruzi (strain CL Brener)); assay: Trypanosoma cruzi tyrosyl tRNA synthetase (TcYRS) SOP; format: functional; details: 30 µM
[10] = target: Chromo domain-containing protein 1 (Saccharomyces cerevisiae (strain ATCC 204508 / S288c) (Baker's yeast)) (UniProt P32657); assay: ScCHD-1 Enzyme Inhibition Assay; format: functional; details: 30 µM; note: in the data most compounds retested in dose-response had high values
Sequence of Chromo domain-containing protein 1 (Saccharomyces cerevisiae (strain ATCC 204508 / S288c) (Baker's yeast)) (P32657 whole entry, the tested form may be a part): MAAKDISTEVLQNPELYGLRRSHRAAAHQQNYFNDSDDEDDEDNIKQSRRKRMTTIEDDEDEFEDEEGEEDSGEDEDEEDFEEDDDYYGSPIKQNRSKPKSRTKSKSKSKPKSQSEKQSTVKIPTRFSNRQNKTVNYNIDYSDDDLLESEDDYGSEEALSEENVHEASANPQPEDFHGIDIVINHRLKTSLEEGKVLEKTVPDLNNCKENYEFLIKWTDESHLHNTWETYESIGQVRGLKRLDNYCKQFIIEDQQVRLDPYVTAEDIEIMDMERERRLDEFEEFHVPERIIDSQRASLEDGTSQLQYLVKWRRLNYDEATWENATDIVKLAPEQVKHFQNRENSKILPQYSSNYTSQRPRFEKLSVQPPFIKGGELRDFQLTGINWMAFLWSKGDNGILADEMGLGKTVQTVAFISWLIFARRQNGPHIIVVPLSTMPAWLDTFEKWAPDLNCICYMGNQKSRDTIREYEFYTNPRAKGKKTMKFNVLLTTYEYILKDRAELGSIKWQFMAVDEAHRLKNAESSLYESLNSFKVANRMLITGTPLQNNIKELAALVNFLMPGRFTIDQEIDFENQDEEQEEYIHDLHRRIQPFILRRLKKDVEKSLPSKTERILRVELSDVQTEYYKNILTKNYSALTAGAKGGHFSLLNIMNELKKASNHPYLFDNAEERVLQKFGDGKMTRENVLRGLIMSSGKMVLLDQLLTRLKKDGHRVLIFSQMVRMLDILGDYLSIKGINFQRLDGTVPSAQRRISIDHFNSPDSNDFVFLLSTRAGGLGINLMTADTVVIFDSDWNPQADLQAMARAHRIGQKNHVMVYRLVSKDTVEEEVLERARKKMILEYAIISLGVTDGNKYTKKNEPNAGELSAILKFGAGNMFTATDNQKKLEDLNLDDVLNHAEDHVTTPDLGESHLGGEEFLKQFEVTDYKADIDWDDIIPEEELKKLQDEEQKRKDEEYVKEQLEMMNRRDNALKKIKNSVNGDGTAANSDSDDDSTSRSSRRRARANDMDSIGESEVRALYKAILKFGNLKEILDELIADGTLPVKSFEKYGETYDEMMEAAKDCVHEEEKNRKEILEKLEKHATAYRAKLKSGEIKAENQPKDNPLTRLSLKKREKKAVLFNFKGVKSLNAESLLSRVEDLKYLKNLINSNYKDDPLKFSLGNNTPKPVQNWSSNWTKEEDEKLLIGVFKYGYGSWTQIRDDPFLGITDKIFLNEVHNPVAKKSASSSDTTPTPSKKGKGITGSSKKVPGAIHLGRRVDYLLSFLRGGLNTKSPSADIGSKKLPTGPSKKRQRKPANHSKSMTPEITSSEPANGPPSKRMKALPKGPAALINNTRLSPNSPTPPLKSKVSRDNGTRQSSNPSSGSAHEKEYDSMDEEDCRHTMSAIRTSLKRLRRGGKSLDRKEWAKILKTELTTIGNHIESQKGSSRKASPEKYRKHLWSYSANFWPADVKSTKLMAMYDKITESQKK

Sequence of Protein translocase subunit SecA (Escherichia coli (strain K12)) (P10408 whole entry): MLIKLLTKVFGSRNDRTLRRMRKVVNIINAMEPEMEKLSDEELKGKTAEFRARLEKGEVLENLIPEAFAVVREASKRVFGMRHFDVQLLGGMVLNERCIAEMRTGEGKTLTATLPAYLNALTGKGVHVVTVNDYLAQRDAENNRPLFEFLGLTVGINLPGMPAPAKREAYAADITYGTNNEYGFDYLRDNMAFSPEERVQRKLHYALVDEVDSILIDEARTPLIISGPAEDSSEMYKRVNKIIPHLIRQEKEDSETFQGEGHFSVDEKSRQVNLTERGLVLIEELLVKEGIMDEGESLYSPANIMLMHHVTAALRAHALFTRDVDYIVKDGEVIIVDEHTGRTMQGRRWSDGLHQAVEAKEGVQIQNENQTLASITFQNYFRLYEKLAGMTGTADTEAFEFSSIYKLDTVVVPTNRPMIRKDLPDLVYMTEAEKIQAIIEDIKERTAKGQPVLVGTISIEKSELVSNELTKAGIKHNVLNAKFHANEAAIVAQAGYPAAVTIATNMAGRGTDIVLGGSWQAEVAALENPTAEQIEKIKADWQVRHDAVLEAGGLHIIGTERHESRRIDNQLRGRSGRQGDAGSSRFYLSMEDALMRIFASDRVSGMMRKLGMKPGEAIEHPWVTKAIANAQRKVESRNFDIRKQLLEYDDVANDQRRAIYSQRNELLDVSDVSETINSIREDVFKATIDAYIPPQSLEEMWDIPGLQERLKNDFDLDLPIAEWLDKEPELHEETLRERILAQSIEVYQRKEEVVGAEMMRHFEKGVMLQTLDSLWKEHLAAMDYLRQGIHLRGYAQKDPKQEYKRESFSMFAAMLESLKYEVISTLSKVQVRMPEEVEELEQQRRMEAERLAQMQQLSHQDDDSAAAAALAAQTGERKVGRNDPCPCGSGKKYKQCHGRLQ

Row | SMILES | Percent Effect [1] [%] | Percent Effect [2] [%] | Percent Effect [3] [%] | Percent Effect [4] [%] | Percent Effect [5] [%] | Percent Effect [6] [%] | Percent Effect [7] [%] | Percent Effect [8] [%] | Percent Effect [9] [%] | Percent Effect [10] [%]
1 | Cc1cccnc1C(=O)N1CCCC(c2[nH]ncc2S(C)(=O)=O)C1 (stereo not given) | -0.892 | 4 | 0.0565 | -4.54 | 3.1 | 0.985 | 20 | 5.29 | 7.5 | -20.1
2 | O=C(CCC1CCN(Cc2ncc[nH]2)CC1)Nc1ccccc1Cl | -2.38 | -5.41 | -2.45 | -0.291 | -2.45 | 8.56 | 0.831 | -0.532 | 0 | 4.74
3 | Cc1cccc(C(=O)N2CCC(Cc3cnc4[nH]ccc4c3)CC2)n1 | -4.68 | 12 | -0.292 | -3.35 | 4.42 | 9.2 | 2.32 | 3.17 | 7.5 | -24.1
4 | O=C(NCc1ccccc1-n1cccn1)N1CCN2CCCCC2C1 (stereo not given) | -4.48 | 0 | 9.91 | 0.803 | 2.22 | 1.78 | -2.71 | 2.63 | 10.3 | -8
5 | CCS(=O)(=O)N1C[C@@H](OCc2cccnc2)[C@H]2OCCC[C@H]21 | -10.2 | 1.3 | 6.61 | -4.58 | -3.64 | 7.68 | 9 | 4.74 | 7.69 | 0.0373
6 | CN(C)C(=O)[C@@H]1CCO[C@@H]2CCN(Cc3ccc4c(c3)OCO4)C[C@@H]21 | -3.73 | 11.7 | -6.65 | 7.5 | -4.86 | 10.9 | 0.999 | 3.68 | 2.56 | 2.41
7 | Cc1[nH]c2ccccc2c1-c1ccnc(NCCN2CCOCC2)n1 | -1.25 | 5.33 | -2.88 | -7.83 | -7.54 | 14.8 | 21.5 | -1.58 | -2.56 | -15.1
8 | O=C(C1CC=CC1)N1CCC2(CC1)CN(Cc1ccccn1)CCO2 | -2.34 | 1.3 | -0.373 | 2.63 | -4.86 | 5.74 | -19 | 1.58 | 5.13 | 3.73
9 | CCc1nc(C2CCCN2C(=O)c2ccc3c(c2)nnn3CC)no1 (stereo not given) | -3.49 | 0 | 5.14 | -1.41 | 0 | 3.99 | 11.6 | 2.63 | 0 | -12.3
